Assay results taken from ChEMBL document CHEMBL3988442, “University of Dundee, Small-Polar-MMV Screening Library” (2021).
The whole screen tested about 69,000 compounds, of which about 950 (1.4%) showed an effect of 50% or more. What follows is part of a selection rich in strong results, with near analogues and random picks from the rest.

The compounds below were run on Mycobacterium tuberculosis (assay: Cornell M. t heat shock assay; also: in the data most compounds retested in dose-response had high values).
Type: functional, organism-based
Design: dose or concentration left out as unconfirmed
`O=C(Nc1ccc(=O)n(Cc2ccccc2Cl)c1)C1CC1` was tested, and the “Percent Effect” value was 42.02%. In the case of `O=C(NC[C@]12COC[C@H]1CN(Cc1nccs1)C2)c1cscn1.O=C(O)C(F)(F)F`, the “Percent Effect” value is reported as 1.78%. `COc1ccccc1N1CCN(C(=O)Cn2nccc2C)CC1(C)C` was tested, and the “Percent Effect” value was 90.85%. For `Cc1ccccc1-n1cc(-c2ccnc(N3CCCC(O)C3)n2)cn1` (centres undefined), the “Percent Effect” value was 0.7216%. In the case of `O=C(O)C(F)(F)F.O=C(O)C(F)(F)F.O=C(c1ccc(F)cc1)N1CCN2C[C@H](OCc3ccccn3)C[C@H]2C1`, the “Percent Effect” value is reported as 3.711%. `N#CCCN(CCC#N)C(=O)c1ccc(OCC2CC2)cc1` was tested, and the “Percent Effect” value was 94.69%. In the case of `Cc1cccc(C(=O)N2C[C@@H]3COC[C@@H](CC(=O)N4CCCC4)[C@@H]3C2)n1.O=C(O)C(F)(F)F`, the “Percent Effect” value is reported as -12.77%. In the case of `COC1CN(C(=O)COC(C)=O)CCC(=O)N(C)c2ccccc21` (centres undefined), the “Percent Effect” value is reported as 45.97%. For `Cc1ccc(-c2nc(CNCCn3cccn3)cs2)o1`, the “Percent Effect” value was 26.99%. For `CCCc1noc(CN2CCCC2c2ccsc2)n1` (centres undefined), the “Percent Effect” value was 4.131%. `CCOCC1CN(Cc2cccnc2)Cc2nn(C)cc21.O=C(O)C(F)(F)F.O=C(O)C(F)(F)F` (centres undefined) was tested, and the “Percent Effect” value was -34.52%. `Br.Cn1cc(CN2CCOC(c3cccc(-c4cncnc4)n3)C2)cn1` (centres undefined) was tested, and the “Percent Effect” value was -10.8%. With `CSc1[nH]nc(NC(=O)c2ccccc2)c1C#N` the “Percent Effect” value was -4.998%. With `O=S(=O)(CCN1CCOC(Cn2cccn2)C1)c1ccccc1` (centres undefined) the “Percent Effect” value was 6.109%. For `Cn1cc(-c2cnc(N3CCOCC3)nc2)cc1C(=O)NCCO.O=C(O)C(F)(F)F`, the “Percent Effect” value was 10.75%. With `COCCN1C(=O)C2(CCN(CC3CC3)CC2)c2ccccc21.O=C(O)C(F)(F)F` the “Percent Effect” value was 22.29%. In the case of `O=C1CCNc2ncc(-c3cccc(Cl)c3)cc2CN1C1CC1`, the “Percent Effect” value is reported as 61.09%. For `Cl.Cl.O=C([C@@H]1CSCN1)N1CC2(CCNCC2)c2cc(Cl)ccc21`, the “Percent Effect” value was 3.414%. With `CCN(Cc1cccnc1)CC1CCCO1` (centres undefined) the “Percent Effect” value was -42.47%. `Cc1nc(CN2CCO[C@@H]3CN(Cc4cccs4)C[C@@H]3C2)cs1.O=C(O)C(F)(F)F.O=C(O)C(F)(F)F` was tested, and the “Percent Effect” value was -15.47%. For `Cn1cc(CN2C[C@H](Oc3ncccc3F)[C@H]3OCCC[C@H]32)cn1.O=C(O)C(F)(F)F.O=C(O)C(F)(F)F.O=C(O)C(F)(F)F`, the “Percent Effect” value was -12.51%. With `c1csc(-c2noc(CNCCn3cccn3)n2)c1` the “Percent Effect” value was -3.991%. In the case of `CCCC(=O)N1CCC(c2cc3cccnc3c(O)n2)CC1`, the “Percent Effect” value is reported as -11.07%. With `Cc1ncc(CN(C)Cc2nc3cc(Cl)ccc3n2C)s1` the “Percent Effect” value was 61.31%. For `Cc1ccc(CNC(c2ccccc2)c2nccn2C)cc1.Cl` (centres undefined), the “Percent Effect” value was 106.1%. For `Cc1nc(CN2CCOC(Cn3cccn3)C2)no1` (centres undefined), the “Percent Effect” value was -15.93%. With `O=C(C1CC=CC1)N1CCC2(CCN(Cc3ccccn3)C2=O)C1.O=C(O)C(F)(F)F` (centres undefined) the “Percent Effect” value was -18.77%. With `Cl.O=C(Nc1nc2c(s1)CNCC2)NC1CCCC1` the “Percent Effect” value was 102.9%. With `Cc1csc(N(C)C(=O)C(c2c(F)cccc2Cl)N(C)C)n1` (centres undefined) the “Percent Effect” value was 16.08%. `COCCN(CCOC)C(=O)c1cn(C(C)(C)C)c2ncccc12` was tested, and the “Percent Effect” value was 20.52%. `CCOCc1cnc2n1CCN(C(=O)C1=CCCC1)C2C` (centres undefined) was tested, and the “Percent Effect” value was -7.076%. `c1nc(N2CCOC(Cn3cncn3)C2)c2sccc2n1` (centres undefined) was tested, and the “Percent Effect” value was -23.67%. `c1ccc(-c2cc(CN3C[C@H]4CC[C@H]3C4)on2)cc1` was tested, and the “Percent Effect” value was 7.341%. `Cc1nc(N2CCOCC2)nc2c1CCN(Cc1cccnc1)CC2.O=C(O)C(F)(F)F` was tested, and the “Percent Effect” value was 5.04%. In the case of `Cl.Cl.O=C([C@H]1CCCN1)N1CC2(CCNCC2)c2cc(Cl)ccc21`, the “Percent Effect” value is reported as -22.31%. In the case of `N#Cc1ccc(C(=O)N2CC[C@H]3[C@@H]2CCC(=O)N3c2cccnc2)cc1.O=C(O)C(F)(F)F`, the “Percent Effect” value is reported as 0.7242%. For `Cc1cccc(CN2Cc3nccn3CC(CN3CCOCC3)C2)c1.O=C(O)C(F)(F)F.O=C(O)C(F)(F)F` (centres undefined), the “Percent Effect” value was -25.56%. `CC(C)Nc1nc(N2CCCC2)nc2c1CN(c1ncc(F)cn1)CC2` was tested, and the “Percent Effect” value was 18.45%. For `Cc1nc(NC(C)C)nc2c1CN(Cc1nccn1C)CC2`, the “Percent Effect” value was 12.34%. In the case of `O=C(CS(=O)(=O)c1ncccc1Cl)NC1CCCc2ccccc21` (centres undefined), the “Percent Effect” value is reported as 57.06%. With `Cc1nc(Cc2ccc(F)cc2)cc(C2COCCN2)n1.Cl` (centres undefined) the “Percent Effect” value was 12.05%. `CC[C@@H]1N(Cc2ccoc2)CCC[C@]12CCC(=O)N2CCOC.O=C(O)C(F)(F)F` was tested, and the “Percent Effect” value was -21.47%. `Cc1cc(CN2CCC(CNC(=O)c3cnc(C)nc3C)C2)[nH]n1` (centres undefined) was tested, and the “Percent Effect” value was -10.7%. In the case of `O=C(CN1CCOC(CNc2cccnn2)C1)NCc1ccccn1` (centres undefined), the “Percent Effect” value is reported as -12.01%. In the case of `O=C(CCn1cc(Cl)cn1)N1C[C@@H]2CC[C@H](C1)N(Cc1ccccn1)C2`, the “Percent Effect” value is reported as 7.885%. For `Cc1noc(C)c1CN1C[C@@H]2COC[C@@H](C(=O)N3CCCCO3)[C@@H]2C1.O=C(O)C(F)(F)F`, the “Percent Effect” value was -3.514%. With `CCc1[nH]c2c(CNc3cncc(C(=O)N(C)C)n3)cc(C)cc2c1C` the “Percent Effect” value was -0.9488%. With `CN1C[C@@H]2CC[C@H](CC1=O)N2C(=O)c1cc2ccccc2[nH]c1=O` the “Percent Effect” value was 6.279%. In the case of `Cc1c(C2CCCN(C(=O)c3ccncc3)C2)n2c(nc1=O)CCC2.Cl` (centres undefined), the “Percent Effect” value is reported as -13.79%. With `O=C(NCc1ccccn1)c1cncc(C2CCCN2)n1` (centres undefined) the “Percent Effect” value was 2.609%. With `CC[C@@H]1N(Cc2nccs2)CCC[C@]12CCC(=O)N2C.O=C(O)C(F)(F)F` the “Percent Effect” value was -9.457%. With `Cc1ncc2c(n1)CCCC2NC(=O)c1ccncc1` (centres undefined) the “Percent Effect” value was -6.944%. `O=c1cc(CN2CCCC2)nc2n1CCCN(CC1CC1)C2` was tested, and the “Percent Effect” value was 59.59%. With `O=C(c1ccoc1)N1CCc2ncnc(NCc3ccccn3)c2CC1` the “Percent Effect” value was 62.71%. With `Cl.O=C1CC2(CCNCC2)C(=O)N1Cc1ccc(F)cc1` the “Percent Effect” value was -13.65%. In the case of `Br.CCOc1ccc(N(CC(=O)c2ccccc2)C2=NCCCCC2)cc1`, the “Percent Effect” value is reported as 104.1%. With `COC[C@@H]1CCC[C@]12CN(Cc1ccco1)CCO2.O=C(O)C(F)(F)F` the “Percent Effect” value was -13.34%. `COCCNC(=O)CCc1c(C)nn(-c2nc(C)c(C)c(=O)[nH]2)c1C` was tested, and the “Percent Effect” value was 37.18%. `c1csc(CCNc2nc(-c3ccncc3)nc3c2CCNCC3)c1` was tested, and the “Percent Effect” value was 10.45%. In the case of `Cc1noc(NCc2cc(F)ccc2F)n1`, the “Percent Effect” value is reported as -3.185%. For `CCc1nc(-c2ccnc(N3CCNCC3)n2)no1.Cl.Cl`, the “Percent Effect” value was -8.056%. For `CNc1cc(C)nc(C2CCN(CCO)CC2)n1`, the “Percent Effect” value was -3.64%. In the case of `Nc1nccc(C2CCCN2CCc2ccccc2)n1` (centres undefined), the “Percent Effect” value is reported as 10.92%. In the case of `Cc1ccc(CN2Cc3ccccc3O[C@]3(CC[C@H](CO)CC3)C2)s1.Cl`, the “Percent Effect” value is reported as -7.456%. For `O=C(Cc1ccc(F)cc1)N1CCn2cc(Cn3cccn3)nc2C1.O=C(O)C(F)(F)F`, the “Percent Effect” value was 1.862%. In the case of `CN(C)CCN(C)C(=O)Cn1cccc2cc(-c3ccc(F)cc3)nc1-2`, the “Percent Effect” value is reported as 93.82%. In the case of `O=C(NCC1CC1)[C@H]1C[C@H]2OCC[C@H]2N(CCc2ccccc2)C1.O=C(O)C(F)(F)F`, the “Percent Effect” value is reported as -0.2328%. In the case of `CN(Cc1coc(-c2ccccc2)n1)CC1CCCN1c1cccnn1` (centres undefined), the “Percent Effect” value is reported as 7.112%. With `Cc1cc(C(=O)N2CCc3nc(C4CCCCN4)ncc3C2)cs1.Cl` (centres undefined) the “Percent Effect” value was -19.38%. For `O=C(NCc1ccco1)[C@H]1COC[C@H]2CN(Cc3ccccn3)C[C@H]21.O=C(O)C(F)(F)F.O=C(O)C(F)(F)F`, the “Percent Effect” value was -5.073%. For `CC(C)Cn1cc(C(=O)NC2CCS(=O)(=O)C2)c2ccccc2c1=O` (centres undefined), the “Percent Effect” value was 1.323%. With `CCCNC(=O)CCNc1cncc(-n2nc(C)cc2C)n1` the “Percent Effect” value was -16.72%. For `CC(C)c1cc(CN2CCNCC2)no1`, the “Percent Effect” value was 100.9%. `CN(C)C(=O)c1nc2c(s1)CCCN2Cc1ccccc1` was tested, and the “Percent Effect” value was 1.043%. `Fc1ccc(-c2n[nH]cc2CNCCn2cccn2)cc1` was tested, and the “Percent Effect” value was 11.69%. For `O=C(c1ccc[nH]1)N1CCCn2c(CN3CCCCC3)nnc2C1`, the “Percent Effect” value was 16.28%. `CC(C)OCCCN(CC(=O)N1CCNCC1)C(=O)c1cccc(Cl)c1.O=C(O)C(F)(F)F` was tested, and the “Percent Effect” value was -0.6086%. With `CCc1ccc(-c2cc(C(F)(F)F)nc(N3CCC(N)CC3)n2)cc1` the “Percent Effect” value was 103%. With `Cn1ccnc1CNC1CCCOc2c1ccc1ccccc21` (centres undefined) the “Percent Effect” value was 95.81%. With `O=C(O)C(F)(F)F.c1ccc(N2CCC3(CCCN(c4ncccn4)C3)C2)nc1` (centres undefined) the “Percent Effect” value was -26.18%. For `Nc1ncc(-c2ccc(NC(=O)[C@@H]3CCCCN3)cc2)cn1`, the “Percent Effect” value was -9.095%. `CC[C@H]1CN2CC[C@H]1C[C@@H]2CNC(=O)Nc1cc(OC)cc(OC)c1` was tested, and the “Percent Effect” value was 76.55%. `CN(C)[C@@H]1CN(Cc2ccccc2O)C[C@H]1c1cn(C)c2ccccc12.Cl` was tested, and the “Percent Effect” value was 12.04%. In the case of `CCn1nc(C)c2nc(C)nc(NCCc3ccccc3)c21`, the “Percent Effect” value is reported as 83.2%. `Cn1c(CCN2CCN(c3ccc(O)cc3)CC2)nc2ccccc21` was tested, and the “Percent Effect” value was -8.24%. For `COc1ccc(CN2CC[C@H]3O[C@@H](C(=O)NCC4CC4)CC[C@H]32)cc1.O=C(O)C(F)(F)F`, the “Percent Effect” value was -25.68%. In the case of `CC(=O)N1CCC[C@@H](NCc2c[nH]c3ccccc23)[C@@H]1c1ccc(C)s1.Cl`, the “Percent Effect” value is reported as 67.48%. For `CC(C)Oc1cccc(CN2CCC(C(C)N3CCOCC3)CC2)c1` (centres undefined), the “Percent Effect” value was 91.46%. `CCc1ccc(CN2CCN(c3ncc(Cl)cn3)CC2)nc1` was tested, and the “Percent Effect” value was 68.7%. For `Cc1nc(NC(=O)CCc2c(C)nc3cc(O)nn3c2C)sc1C`, the “Percent Effect” value was 27.32%. In the case of `O=C(CN1CCOC(CNc2cccnn2)C1)NCc1cccs1` (centres undefined), the “Percent Effect” value is reported as 104.8%. For `O=C(Cc1cnc(-c2c(Cl)cccc2Cl)s1)N1CCOCC1`, the “Percent Effect” value was -11.24%. For `Cc1ccc2c(c1)OCCCC2NCc1nccn1Cc1ccccc1` (centres undefined), the “Percent Effect” value was 101.1%. With `Cc1cnc(CNC(=O)[C@@]23CCO[C@@H]2CCNC3)cn1.O=C(O)C(F)(F)F` the “Percent Effect” value was 23.9%.
